Source: PubChem (Broad Institute)
Tg IFNy HTS = T. gondii growth inhibition with IFN-gamma, primary screen, cell-based | activity change, negative = inhibition, % (test concentration not listed) | 69,000 compounds, 3.8% hits | Toxoplasma gondii growth in IFN-gamma-treated host cells; hits give low values | AID 1259416, 2018; in the data active means activity change below about -70%, passing the limit was not always enough;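 further: host cells are HeLa cells infected with Toxoplasma gondii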
* hit, by the source's call; i = inactive; ! = repeats disagree. The full list was thinned out, with hits kept by preference.

SMILES	Tg IFNy HTS
CC(=O)OCC(=O)[C@H]1CC[C@H]2[C@@H]3CC[C@H]4C[C@H](O)CC[C@]4(C)[C@H]3C(=O)C[C@]12C	2.0
CCN1CCC2(CCCN(c3nncs3)C2)C1 (stereo not drawn)	45.5
CCOc1ccccc1CNC(=O)c1nc(C)n(C2CCN(C)CC2)c1C	-24.1
O=C(NCC1CCOCC1)c1cnc(Nc2ccc(Cl)cc2Cl)nc1C(F)(F)F	-73.8*
CCN1CCc2c(CNC(=O)c3nccn3C)cncc2C1	-53.7
O=C(NCC(F)(F)F)C1=NOC2(CCNC2)C1 (stereo not drawn)	106.3
COc1cc2cc(c1Cl)N(C)C(=O)C[C@H](OC(=O)C(C)C)[C@]1(C)O[C@H]1[C@H](C)[C@@H]1C[C@@](O)(NC(=O)O1)[C@H](OC)/C=C/C=C(/C)C2	-80.5*
C[C@]12[C@H](O)CC3C(CC[C@@H]4C[C@@H](O)CC[C@]34C)[C@@]1(O)CC[C@@H]2C1=CC(=O)OC1 (stereo partly drawn)	-79.4*
CC(=O)[C@H]1CC[C@H]2[C@@H]3CC[C@H]4C[C@H](O)CC[C@]4(C)[C@H]3C(=O)C[C@]12C	17.5
FC1(F)CCN(Cc2cccs2)CC12CCN(c1ncccn1)C2 (stereo not drawn)	-1.5
C[C@]12CCC3[C@@H](CC[C@@H]4C[C@H](O)CC[C@]34C)[C@@H]1CCC2=O (stereo partly drawn)	37.2
COc1ccccc1NC(=O)c1cc2cccnc2n(Cc2ccc(Cl)cc2)c1=O	34.6
NC(=O)c1cn(C2OC(CO)[C@H](O)[C@@H]2O)c2ncnc(N)c12 (stereo partly drawn)	-83.2*
COCCNC(=O)C[C@H]1COC[C@@H]2CN(Cc3cc(C)on3)C[C@@H]12	-28.3
COc1ccc(OC)c(/C=C/C(=O)C2C(=O)NC34CCCCC3C2c2ccccc2O4)c1 (stereo not drawn)	-73.6*
Cc1cccc(CN2C[C@H]3OCCN(C)[C@H]3C2)n1	2.2
Cc1cc(C)cc(NC(=O)c2cc3cccnc3n(Cc3ccccc3)c2=O)c1	-16.3
CCN1C[C@H]2[C@H](OC)CCN(C(=O)c3cc(C4CC4)on3)[C@H]2C1	-0.8
O=C(NCc1ccc(F)cc1)c1cc2cccnc2n(Cc2ccccc2)c1=O	-53.6
O=C(Nc1ccc(C(F)(F)F)cc1)c1cc2cccnc2n(Cc2ccc(Cl)cc2)c1=O	-6.4
O=C(NCCc1ccccc1)c1cc2cccnc2n(Cc2ccc(F)cc2)c1=O	120.8
Clc1ccc(CSC(Cn2ccnc2)c2ccc(Cl)cc2Cl)cc1 (stereo not drawn)	-83.6*
COc1ccc(C)cc1CC(=O)N(CCN(C)C)C1CCS(=O)(=O)C1 (stereo not drawn)	-1.7
COc1ccc(/C=C/C(=O)C2C(=O)N(C)C34CCCC3C2c2ccccc2O4)cc1 (stereo not drawn)	13.3
CC(Cc1ccccn1)N(C)Cc1ccsc1 (stereo not drawn)	5.1
SMILES	Tg IFNy HTS
C=CCN1CC[C@@H]2OCC[C@]2(C(=O)NCCc2ccccn2)C1	-13.6
CO[C@H]1CCC(O[C@H]2CC([C@]3(C)CC[C@]4(C[C@H](O)[C@@H](C)[C@@H]([C@@H](C)/C=C(\C)C(=O)[C@H](C)C[C@H](C)C(=O)O)O4)O3)O[C@]3(O[C@@H](C4O[C@@](O)(CO)[C@H](C)C[C@@H]4C)C[C@@H]3C)[C@@H]2C)O[C@@H]1C (stereo partly drawn)	-78.2*
O=C(Nc1ccc(F)c(Cl)c1)c1cc2cccnc2n(Cc2ccc(F)cc2)c1=O	-1.6
CN(C)C(=O)Oc1c(-c2ccccc2)cn(Cc2ccccc2)c(=O)c1-c1ccccc1	-83.6*
O=C1COC2(CCNCC2)c2ccccc2N1	-2.4
COc1ccc(CC(=O)N2CCN(Cc3ccc4c(c3)OCO4)CC2)cc1OC	13.3
O=C(CCCN1CCC2(CC1)C(=O)N(Cc1cccc(F)c1)CN2c1ccccc1)c1ccc(F)cc1	-82.8*!
c1cnc(N2CCO[C@H]3CN(Cc4cccs4)C[C@@H]32)nc1	-71.1*
Cc1cc(C)c2c(CC(=O)N(CCN(C)C)C3CCS(=O)(=O)C3)c(C)[nH]c2c1 (stereo not drawn)	140.4
O=C(Nc1ccc(F)cc1F)c1cc2cccnc2n(Cc2ccccc2)c1=O	29.8
CN1C2CCN(c3ncc(F)cn3)CC2C[C@H]1Cn1cncn1 (stereo partly drawn)	7.8
C=CCN1CCN(Cc2nccs2)Cc2cccnc21	3.0
O=C(O)CN1C[C@@H]2C(NC(=O)c3ccno3)[C@H]2C1 (stereo partly drawn)	-29.0
C/C(=C\c1csc(C)n1)[C@@H]1C[C@@H]2O[C@@H]2CCC[C@H](C)[C@H](O)[C@@H](C)C(=O)C(C)(C)[C@@H](O)CC(=O)O1	-68.1
Cc1ccc(-c2cccc3c2CCNC3)nn1	-0.1
O=C(Nc1ccc(F)cc1)c1cc2cccnc2n(Cc2ccccc2F)c1=O	101.3
O=C(NCc1ccccc1)[C@H]1C[C@H]2CNC[C@H]1O2	29.8
Cc1ccc(CN2CCC3O[C@@H](COc4cccnc4)CCC32)o1 (stereo partly drawn)	71.6
CC(C)(C)OC(=O)NC1CCN(C(=O)c2ccc(Cl)cc2Cl)CC1	-37.8
CCC(=O)N1CCC2(CC1)C(=O)N(Cc1cccnc1)CCN2C	-2.1
CC(C)CN1CCCC2(CCN(c3ccc(C#N)cn3)C2)C1 (stereo not drawn)	10.3
CCO[C@@H]1CC[C@@H]2[C@H]1OCCN2Cc1cc(C)on1	-11.5
CCN1C(=O)C2(CCN(Cc3ccco3)CC2)c2ccccc21	-8.1
O=C(O)c1cccnc1CN1CCCC(C(=O)c2ccccc2)C1 (stereo not drawn)	-14.3
CC1CC1C(=O)N1C[C@H]2CN(Cc3ccccn3)C[C@@H]2C1 (stereo partly drawn)	206.8
SMILES	Tg IFNy HTS
COC(=O)CN1CN(c2ccccc2)C2(CCN(Cc3ccc4ccccc4c3)CC2)C1=O	-8.2
C/C(=C\C(N)C(=O)O)CP(=O)(O)O (stereo not drawn)	8.2
O=C(O)CN1CCCC2(CC(c3ncc(F)cn3)CO2)C1 (stereo not drawn)	65.2
COc1ccc2n[nH]c(CN3C[C@@H]4[C@H](C3)[C@H]3CC[C@@H]4O3)c2c1	27.1
Cc1cc(C)c(NC(=O)c2cc3cccnc3n(Cc3ccccc3F)c2=O)c(C)c1	-83.3*
Cc1cc(CN2CCO[C@@H]3[C@H]2CC[C@H]3OCC(C)C)no1	-7.5
C#C[C@]1(O)C=C[C@H]2[C@@H]3CCC4=CC(=O)CC[C@@H]4[C@H]3CC[C@@]21CC	-80.9*
Cn1ccc(CN2CCCC3(CC(Oc4cccnc4)CO3)C2)n1 (stereo not drawn)	i
CC1=CC[C@@H]2CN(Cc3cc(=O)[nH]c(=O)[nH]3)C[C@@H]2C1	10.3
COCCNC(=O)C[C@@H]1C[C@@H]2CN(Cc3ccncc3)C[C@H]2O1	-43.0
COc1ccc(NC(=O)c2cc3cccnc3n(Cc3ccc(Cl)cc3)c2=O)cc1OC	58.4
